In PubChem BioAssay (NCATS):
Records with an inconclusive call do not appear. Unmarked numbers belong to inactive results. Activity calls are given as the source filed them. Calls follow the shape of the dose curve; as a rule, active = well fitted inhibition curve with a large enough effect; inconclusive = small, poorly fitted or top-dose-only effect; inactive = no such curve, though single readings can be large or run the other way.

The compounds below were run against N-terminal Xaa-Pro-Lys N-methyltransferase 1 (Homo sapiens) (UniProt Q9BV86) (assay: qHTS Assay for Inhibitors of N-terminal methyltransferase 1 (NTMT1): LOPAC validation of the NTMT1 SAHH-coupled ThioGlo3 Assay (AID 1347143;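 also: SAH from peptide methylation measured as thiol fluorescence via SAHH coupling and ThioGlo3; nearly all actives have a fitted effect of over 70% in size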; also: potency is read from the fitted curve at half-maximal effect; as to activity change, negative = inhibition: % is scaled to controls: 0 for no effect and ±100 for the full control effect)). Conditions: recombinant NTMT1, SAHH-coupled ThioGlo3 fluorescence; series mostly up to 114 µM; activity change, negative = inhibition: at the top concentration.
Sequence of N-terminal Xaa-Pro-Lys N-methyltransferase 1 (Homo sapiens) (Q9BV86 whole entry, looked up): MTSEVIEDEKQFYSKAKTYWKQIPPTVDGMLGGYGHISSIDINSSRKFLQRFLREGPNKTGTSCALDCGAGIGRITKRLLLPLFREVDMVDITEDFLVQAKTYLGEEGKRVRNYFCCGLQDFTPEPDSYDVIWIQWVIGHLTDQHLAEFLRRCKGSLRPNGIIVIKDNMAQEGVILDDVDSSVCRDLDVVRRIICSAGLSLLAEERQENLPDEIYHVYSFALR
Method in brief: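 In this qHTS pilot against the LOPAC set, 125nM NTMT1 met compounds tested at multiple concentrations, and fluorescence was normalized to background.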

Compound	activity change, negative = inhibition [%]	Potency
Cn1cnc2c(NCc3ccccc3)nc(NCCO)nc21	-11.4	
C[N+](C)(C)CCO	-15.6	
Cc1nn(-c2ccccc2)c(C)c1/C=N/N1CCN(Cc2ccccc2)CC1		15.8 µM (active)
CCN(CC)CCNC(=O)c1ccc(NS(C)(=O)=O)cc1	-27.2	
Brc1ccc([C@H]2CN3CCSC3=N2)cc1		79.4 µM (active)
COC(=O)C1=CO[C@@H](O)[C@@H]2C(CO)=CC[C@H]12	-13.6	
N[C@@H](Cn1ccc(=O)c(O)c1)C(=O)O	-20.1	
NC(N)=NCCCCN=C(N)N	-6.13	

What follows are compounds tested against Furin (Homo sapiens) (UniProt P09958) (assay: Furin counterscreen qHTS for Zika virus inhibitors (AID 1347149; also: nearly all actives have a fitted effect of over 70% in size; also: potency is read from the fitted curve at half-maximal effect;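 as to activity change, negative = inhibition: purified recombinant full-length human furin enzyme at 5 nM; fluorescence gain from furin cutting a BOC-RVRR-AMC peptide substrate over 15 min; top concentration of the series differs between compounds; plate controls were no-inhibitor control for no effect and no-enzyme control for full effect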)). Conditions: furin enzymatic counterscreen, fluorogenic substrate; series mostly up to 114 µM; activity change, negative = inhibition: at the top concentration.
Sequence of Furin (Homo sapiens) (P09958 whole entry, looked up): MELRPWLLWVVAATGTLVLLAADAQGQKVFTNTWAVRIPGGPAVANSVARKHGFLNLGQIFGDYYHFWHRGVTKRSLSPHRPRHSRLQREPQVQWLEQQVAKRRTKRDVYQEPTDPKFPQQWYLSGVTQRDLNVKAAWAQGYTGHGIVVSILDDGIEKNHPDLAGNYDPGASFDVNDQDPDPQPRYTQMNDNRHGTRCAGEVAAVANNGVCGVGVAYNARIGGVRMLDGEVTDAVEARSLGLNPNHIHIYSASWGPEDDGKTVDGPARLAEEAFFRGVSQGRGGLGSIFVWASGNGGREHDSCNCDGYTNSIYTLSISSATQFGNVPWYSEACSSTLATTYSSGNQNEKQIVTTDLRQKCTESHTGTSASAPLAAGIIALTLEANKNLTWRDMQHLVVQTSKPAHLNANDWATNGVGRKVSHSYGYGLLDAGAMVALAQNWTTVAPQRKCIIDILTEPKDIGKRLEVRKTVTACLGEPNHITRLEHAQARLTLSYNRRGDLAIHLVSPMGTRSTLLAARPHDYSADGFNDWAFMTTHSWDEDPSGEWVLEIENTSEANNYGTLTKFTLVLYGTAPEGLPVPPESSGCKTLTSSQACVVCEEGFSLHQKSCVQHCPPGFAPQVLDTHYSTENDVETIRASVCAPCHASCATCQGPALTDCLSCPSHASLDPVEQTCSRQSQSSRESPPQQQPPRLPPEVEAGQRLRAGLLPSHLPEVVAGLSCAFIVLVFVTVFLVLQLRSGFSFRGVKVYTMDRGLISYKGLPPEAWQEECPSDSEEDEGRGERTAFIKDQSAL
Method in brief: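 Counterscreen measures cleavage of 2 microM BOC-RVRR-AMC, below its ~15 microM Km, by 5 nM full-length human furin at pH 7.0 after a 15-min compound preincubation. Inhibition derives from the 15-min fluorescence increase at 37C.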

Compound	activity change, negative = inhibition	Potency
N[C@@H](Cc1cc(I)c(O)c(I)c1)C(=O)O	-2.53% [at 57.5 µM]	
Cc1nc(C2CCCCC2)c(-c2ccc(S(N)(=O)=O)c(F)c2)o1		24.1 µM (active)
O=C(Nc1ccc(S(=O)(=O)N2CCOCC2)cc1)c1cc(Cl)ccc1NS(=O)(=O)c1ccc(Cl)s1		21.5 µM (active)
CCC(=O)O[C@H]1[C@H](O[C@@H]2[C@@H](C)[C@H](O[C@H]3C[C@@](C)(OC)[C@@H](O)[C@H](C)O3)[C@@H](C)C(=O)O[C@H](CC)[C@@](C)(O)[C@H](O)[C@@H](C)C(=O)[C@H](C)C[C@@]2(C)O)O[C@H](C)C[C@@H]1N(C)C		34.1 µM (active)
O=C(CCCCC(=O)Nc1c(I)cc(I)c(C(=O)O)c1I)Nc1c(I)cc(I)c(C(=O)O)c1I	9.18% [at 18.8 µM]	
O=C(COCCOCCOCC(=O)Nc1c(I)cc(I)c(C(=O)O)c1I)Nc1c(I)cc(I)c(C(=O)O)c1I	-11.4%	

These compounds were tested on Zika virus NS2B-NS3 protease (unlinked) (assay: Optimization of GU AMC qHTS for Zika virus inhibitors: Unlinked NS2B-NS3 protease assay (AID 1347151;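 also: 0% = no-inhibitor control and -100% = no-enzyme control; nearly all actives have a fitted effect of over 80% in size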)). Conditions: recombinant ZIKV NS2B-NS3 protease, fluorogenic AMC substrate; series mostly up to 52.5 µM; activity change, negative = inhibition: at the top concentration.
Method in brief: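 Fluorescence read-out (340 nm ex / 450 nm em) of AMC peptide cleavage, taken immediately and after 15 min at room temperature (~20% conversion). Enzyme was the unlinked NS2B–NS3 complex at 25 nM in Tris pH 8.0 buffer.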

Compound	activity change, negative = inhibition [%]
COc1cccc2c1[C@@H]1CN(CCCCn3c(=O)[nH]c4c(sc5ncc(-c6ccccc6)nc54)c3=O)C[C@@H]1CO2	-15.7
O=[N+]([O-])c1ccc(-c2nc(-c3ccc(F)cc3)c(-c3ccncc3)[nH]2)cc1	-11.6
Cn1cnc2c(NCc3ccccc3)nc(NCCO)nc21	-7.15
C[N+](C)(C)CCO	2.41
Cc1nn(-c2ccccc2)c(C)c1/C=N/N1CCN(Cc2ccccc2)CC1	-6.86
CCN(CC)CCNC(=O)c1ccc(NS(C)(=O)=O)cc1	0.501
COC(=O)C1=CO[C@@H](O)[C@@H]2C(CO)=CC[C@H]12	1.6
N[C@@H](Cn1ccc(=O)c(O)c1)C(=O)O	6.82
NC(N)=NCCCCN=C(N)N	9.12
